Rows were chosen to be rich in hits. Some 10% of all compounds tested hit in one or more screens of this group.
3T3 cytotox: cytotoxic compounds in NIH 3T3 cells | NIH 3T3 viability, CellTiter-Glo ATP luminescence, 48-72 h | Potency, µM (titrated, usually from 96.7 µM), for inactives: at the top dose activity change, negative = cytotoxicity, most hits filed as inhibitors | 94,000 tested, 4.3% active | AID 1345082; also: nearly all actives have a fitted effect of over 55% in size
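First NIH 3T3 cells are plated at 400 cells/well; next compound is pinned in; then plates incubate 48 or 72 hr at 37 °C; finally CellTiter-Glo is added and luminescence read after 10 min.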
hNpr1 antagonist: blocks ANP-stimulated signaling of human Npr1 receptor; AID 1347048; Potency, µM (highest dose often 46.3 µM), without a hit: top-dose activity change, negative = inhibition, usual class: inhibitors; 76,000 tested, 1.6% active; HEK293 hNpr1 GloSensor cGMP, ANP-stimulated luminescence; P16066; calls by dose curve; also: nearly all actives have a fitted effect of over 60% in size
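HEK293 cells stably expressing human Npr1 and cGMP GloSensor pGS-40F, loaded 2 h with 2% GloSensor reagent, given compound 30 min at room temperature. Luminescence read before and 20 min after 0.1 nM hNppA.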
GPT2 inhibitor: GPT2 alanine aminotransferase inhibition; Q8TD30; Recombinant GPT2, coupled pyruvate oxidase/HRP Amplex Red fluorescence; Potency, µM (titrated, usually from 57.7 µM), for inactives: at the top dose activity change, negative = inhibition, actives largely listed as inhibitors; 100,000 tested, 0.25% active; AID 1671188; also: nearly all actives have a fitted effect of over 60% in size
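Recombinant GPT2 (10ng/uL) with 250uM a-KG and 2mM L-alanine, 30 min at room temperature, in HEPES pH 7.5 buffer. Pyruvate detected by pyruvate oxidase/HRP/Amplex Red fluorescence after 30 min in the dark; AOA (50uM) as positive control.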
Luciferase inh: Photinus pyralis luciferase inhibition | P08659 | purified P. pyralis luciferase, luminescence, biochemical | Potency, µM (series often up to 115 µM), usual class: inhibitors | 76,000 tested, 2.5% active; also: nearly all actives have a fitted effect of over 65% in size
Target sequence (P08659 whole entry, looked up): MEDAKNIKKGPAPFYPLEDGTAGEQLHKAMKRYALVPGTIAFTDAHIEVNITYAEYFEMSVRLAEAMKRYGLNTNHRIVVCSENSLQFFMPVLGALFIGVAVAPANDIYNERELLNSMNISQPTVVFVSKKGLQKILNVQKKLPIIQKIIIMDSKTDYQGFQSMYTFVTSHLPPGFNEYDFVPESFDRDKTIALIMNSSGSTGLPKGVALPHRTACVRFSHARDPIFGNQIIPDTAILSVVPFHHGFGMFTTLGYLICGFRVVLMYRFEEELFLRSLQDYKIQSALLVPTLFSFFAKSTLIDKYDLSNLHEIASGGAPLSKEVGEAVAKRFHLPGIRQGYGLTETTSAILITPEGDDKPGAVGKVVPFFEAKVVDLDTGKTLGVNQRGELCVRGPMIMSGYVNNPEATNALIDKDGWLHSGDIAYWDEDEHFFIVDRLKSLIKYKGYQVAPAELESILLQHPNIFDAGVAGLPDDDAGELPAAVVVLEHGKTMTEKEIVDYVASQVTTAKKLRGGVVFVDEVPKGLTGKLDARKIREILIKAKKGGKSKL
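Inhibitors were tested against purified firefly luciferase in a biochemical, low-substrate format (both substrates at 10uM) and luminescence measured with a CCD imager.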
HEK293 tox: cytotoxic compounds in HEK 293 cells; HEK 293 viability, ATP luminescence (CellTiter-Glo), 48-72 h; Potency, µM (highest dose often 115 µM), for inactives: at the highest dose activity change, negative = cytotoxicity, actives largely listed as inhibitors; 94,000 tested, 6.6% active; also: nearly all actives have a fitted effect of over 60% in size
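HEK 293 cells at 250 cells/well were exposed to compounds by pintool transfer for 48 or 72 hr at 37 degree Celsius, 5% CO2. Viability was read as ATP-coupled luminescence with CellTiter-Glo after 10 min at room temperature.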
Active calls of the source: *; i = inactive; u = inconclusive; x = not tested or not shown; [ ] = another dose, or the depositor's remark. Unless noted, calls follow the shape of the dose curve; as a rule, active = well fitted curve in the direction sought with a large enough effect; inconclusive = small, poorly fitted or top-dose-only effect, or another doubt; inactive = no such curve, though single readings can be large; an effect the other way counts as inactive or inconclusive. % is scaled to controls: 0 for no effect and ±100 for the full control effect; potency is read from the fitted curve at half-maximal effect.

SMILES | 3T3 cytotox | hNpr1 antagonist | GPT2 inhibitor | Luciferase inh | HEK293 tox
O=C(c1ccccc1)N1CCn2c(nnc2-c2cccnc2)C1 | i | x | i | x | i
O=C(Nc1cccc(C(F)(F)F)c1)O[C@@H]1CO[C@H]2[C@@H]1OC[C@@H]2NC(=S)Nc1ccc(Cl)cc1 | u | -26.0% | 0.2% | i | 44.7µM*
Cn1cccc1CN1CCC2(CC1)CC(=O)N(c1ccccc1)c1ccccc1O2 | 39.8µM* | -22.5% | i | i | 22.4µM*
O=C1COc2ccc(Nc3cccnc3)nc2CN1Cc1ccc(C(F)(F)F)cc1 | u | -24.0%[70.6 µM] | -1.9%[88.5 µM] | i | 89.1µM*
COC1CN(c2cccc(F)c2)C12CCN(C(=O)NC1CCCCC1)CC2 (stereo unspecified) | u | 1.8% | i | i | 44.7µM*
COc1ccc(C(=O)N2CCCC(n3cc(-c4nc(-c5ccccc5)no4)nn3)C2)cc1F (stereo unspecified) | u | u | i | u | 20µM*
CCOC(=O)[C@H]1C[C@]2(CCCCN(CCOC)C2=O)N(C(C)=O)[C@H]1c1ccco1 | u | x | x | x | 31.6µM*
COc1ccc(S(=O)(=O)N2CCc3c(C(=O)NCc4ccccn4)cccc32)cc1 | u | u | i | i | 35.5µM*
Cc1ccc(C)c(OCC(=O)c2ccc3c(c2)N(CCCC(=O)N2CCCC2)C(=O)CO3)c1C | -24.0% | -1.4% | i | i | u
CN(C)c1ccc(-c2nnc([C@H]3CCN(CC4CCCCC4)C3)o2)cc1 | u | 0.1%[70.6 µM] | -24.3%[88.5 µM] | u | 100µM*
COc1ccc(CN2CC(O)CN(C(=O)CC(C)C)CC2=O)cc1 (stereo unspecified) | u | x | x | x | -29.0%
COc1ccc(-c2cc(N3CCC(NC(=O)Cc4ccccc4C)CC3)n[nH]2)cc1 | u | -14.3% | i | i | u
O=C(CCc1c[nH]c2ccccc12)N1CCC(c2nccn2CC2CC2)CC1 | -18.1% | 0.6% | i[11.5 µM] | i | 1.4%
CC(C)(O)C1CCC(C)(C2CCC3(C)C4CCC5C(C)(C(=O)OC6OC(CO)C(O)C(O)C6O)C(O)CC(O)C56CC46CCC23C)O1 (stereo unspecified) | x | x | i | x | x
COc1ncccc1-c1nccc2c(=O)cc(N(C)C3CCOCC3)oc12 | u | -3.8%[70.6 µM] | 0.7%[88.5 µM] | i | -18.0%[172 µM]
CCC(=O)c1c(O)cc(O)cc1O | x | x | 5.01µM* | x | x
Cc1nc(-c2ccc(Cl)cc2)n(Cc2ccccc2F)c(=O)c1CCO | u | 3.2% | 2.7% | i | 44.7µM*
CS(=O)(=O)N1CC[C@H]2C(=O)NCCCCCCN(Cc3ccncc3)[C@@H]2C1 | -3.3% | 0.9% | 1.6% | i | i
Cn1cccc1C(=O)N1C[C@@H](CO)[C@H](c2ccncc2)C1 | -15.0% | 5.3% | 2.7% | i | -8.2%
c1ccc(CN2CCC[C@H]2c2nc(-c3ccc(-n4ccnc4)nc3)no2)cc1 | u | -3.3%[70.6 µM] | -20.7%[88.5 µM] | i | 89.1µM*
Cc1cc2c(NC3CC(c4nnc(CN(C)C)n4C)C3)ncnc2s1 (stereo unspecified) | u | -13.3% | -12.9% | i | u
CCc1ccc(N2CC(c3noc(-c4ccccc4)n3)CC2=O)cc1 (stereo unspecified) | u | 1.2% | 0.6% | i | 79.4µM*
CCCn1cc(-c2ccncc2)cc1C(=O)N1CCN(c2ccccn2)CC1 | u | u | i | i | u
CC(=O)Oc1c(-c2ccc(NC(=O)c3ccco3)cc2)c(-c2cccc(C)c2)nn1-c1cccc(F)c1 | u | -13.2% | u | i | u
N#Cc1cccc(CN2CCOC[C@H]2c2ncc(-c3ccc(C(F)(F)F)cc3)[nH]2)c1 | u | u | -9.4%[88.5 µM] | i | 89.1µM*
CN1CCN(C(=O)c2cc(-c3ccc(Cl)cc3Cl)nc3c2cnn3C)CC1 | -21.9% | x | -16.8% | x | -4.5%
Cn1cccc1CN1CCC(Oc2ccccc2-c2nc(-c3ccncc3)no2)C1 (stereo unspecified) | 39.8µM* | x | i | x | u

Source: PubChem BioAssay (National Center for Advancing Translational Sciences (NCATS))
